# Measured values as given in PubChem BioAssay (NCATS).
# Inconclusive results are not listed. Active and inactive are the calls of the source. Calls follow the shape of the dose curve; as a rule, active = well fitted cell-killing curve with a large enough effect; inconclusive = small, poorly fitted or top-dose-only effect, or effect the other way; inactive = flat fitted curve, though single readings scatter.
# System: Hek293T
# Test: Primary qHTS to identify gynecologic anti-cancer compounds using libraries of approved drugs and bioactive compounds (AID 1345084); also: nearly all actives have a fitted effect of over 55% in size
# Conditions: Gynecologic cancer cell panel viability, ATPlite luminescence, 48 h, control line for the selectivity index; series mostly up to 57.5 µM; activity change, negative = cytotoxicity: at the top concentration
# In short: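 In this quantitative HTS, cell killing is estimated from loss of ATP-dependent luciferase light. Cells see five compound concentrations over a 48 h exposure.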
# % is scaled to controls: 0 for no effect and ±100 for the full control effect; potency is read from the fitted curve at half-maximal effect.
Compound,"activity change, negative = cytotoxicity",Potency
C[C@@]12CC[C@@H]3[C@@](CC[C@H]4[C@@]3(C)CCC[C@@]4(C)C(=O)O)(CC1=O)C2,8.41% (inactive),–
C=C1C(OC2OCC(O)C(O)C2O)CC2C(C)(C)C(O)CCC2(C)C1CC/C(C)=C\CO (configuration not stated),-1.61% [at 25.3 µM] (inactive),–
CC1(C)[C@@H](O)CC[C@]2(C)[C@H]3CC=C4[C@@H]5C[C@](C)(C(=O)O)CC[C@]5(C)CC[C@@]4(C)[C@]3(C)CC[C@@H]12,2.07% (inactive),–
CC(CO)C1CCC2(C)CC3C(CO)CC(O)C3C(C)(O)C/C=C/12 (configuration not stated),-0.508% [at 38.5 µM] (inactive),–
CC/C=C\C/C=C\C/C=C\CCCCCCCC(=O)OCC(O)COC1OC(CO)C(O)C(O)C1O (configuration not stated),5.3% [at 25.3 µM] (inactive),–
O=C1NC(=O)C(c2cn(-c3ccccc3)nc2-c2ccc(F)cc2)N1 (configuration not stated),-27.7% (inactive),–
CC1=C(C)C(=O)OC(C(C)C2CCC3C4C5OC5C5(O)CC(OC6OC(CO)C(OC7OC(C)C(O)C(O)C7O)C(O)C6O)CC(O)C5(C)C4CCC23C)C1 (configuration not stated),11.2% [at 25.3 µM] (inactive),–
COc1cc(N)c(Cl)cc1C(=O)NC[C@@H]1CCN2CCC[C@@H]12,0.0468% (inactive),–
CC(=O)OC1C[C@@]2(C)[C@@H](CC[C@@H](C)[C@]23Cc2c(O)cc4c(c2O3)CNC4=O)C(C)(C)[C@@H]1O (some centres not stated),0.663% [at 25.3 µM] (inactive),–
C=C(C(=O)O)[C@H]1C[C@]2(C)[C@@H](O)CC[C@]23O[C@H]1C[C@@H]3C,19.3% (inactive),–
C[C@H](Oc1ccc(S(C)(=O)=O)cc1C(=O)N1CCN(c2ncc(C(F)(F)F)cc2F)CC1)C(F)(F)F,1.75% (inactive),–
O=C1NC(Cc2ccccc2)C(=O)N2CCCC12 (configuration not stated),0.482% (inactive),–
O=C(NCc1ccccn1)Nc1nnc(-c2ccco2)o1,-5.23% (inactive),–
CC1CCC2C(C(=O)O)=COC(O[C@@H]3O[C@H](CO)[C@@H](O)[C@H](O)[C@H]3O)C12 (some centres not stated),-19.9% [at 38.5 µM] (inactive),–
COc1c2ccoc2cc2oc(CO[C@@H]3O[C@H](CO)[C@@H](O)[C@H](O)[C@H]3O)cc(=O)c12,9.9% [at 38.5 µM] (inactive),–
COc1cc(/C=C/C=O)cc(OC)c1O[C@@H]1O[C@H](CO)[C@@H](O)[C@H](O)[C@H]1O,5.25% [at 38.5 µM] (inactive),–
Cc1cc(OCc2nc(-c3ccccc3Cl)cs2)ccc1OCC(=O)O,-19.8% (inactive),–
Cc1cccc(C)c1-n1c(=O)c2cnc(Nc3ccc(N4CCN(C)CC4)cc3)nc2n2c3ccccc3nc12,–,3.55 µM (active)
O=C(Nc1ccc(S(=O)(=O)Nc2ccccc2Cl)c(Cl)c1)c1ccccn1,2.32% (inactive),–
COc1ccc(CC2NCCc3c2[nH]c2ccc(C)cc32)cc1OC (configuration not stated),-28.3% (inactive),–
C=C(C(=O)O)[C@@H]1CC[C@@]2(C)CC[C@H](O)[C@@]2(C(C)=O)C1,1.68% (inactive),–
CC(C)(O)CC(CO)NC(=O)CC(O)CC(=O)Cc1ccccc1 (configuration not stated),2.97% [at 38.5 µM] (inactive),–
